# From the supplement of paper PMC4206461
# Values without a mark were called inactive.
# How the values were obtained:
# [1] = test system: Pseudomonas aeruginosa PA14 dppA1-A5 penta mutant + pBBR5.DppA1 (PA14_58350); assay: respiration area under curve with compound as sole nitrogen source, 24 h (OmniLog AUC (arbitrary units)); higher = more respiration / better utilisation as nitrogen source, active = 2000 or more
# Experimental: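 Biolog Phenotype MicroArray plates PM6-PM8: each di/tripeptide is the sole nitrogen source. Tetrazolium reduction was read in the OmniLog for 24 h at 37°C and summarised as area under the respiration curve (arbitrary units). Values below 2000 count as no respiration. Strain is the SBP penta mutant complemented with DppA1 on a plasmid under its native promoter. Lys/His/Cys peptides are excluded.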
# [2] = test system: Pseudomonas aeruginosa PA14 wild type; assay: as above
# Experimental: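 Biolog Phenotype MicroArray plates PM6-PM8: each di/tripeptide is the sole nitrogen source (IF-0 medium with succinate/ferric citrate and dye mix A). Tetrazolium reduction was read in the OmniLog every 15 min for 24 h at 37°C and summarised as area under the respiration curve (arbitrary units). The paper counts values below 2000 as no respiration and above 8000 as solid respiration. Replicate datasets are averaged.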
# [3] = test system: Pseudomonas aeruginosa PA14 dppBCDF deletion mutant; assay: respiration area under curve with compound as sole nitrogen source, 24 h (OmniLog AUC (arbitrary units)); higher = more respiration / better utilisation as nitrogen source, active = 2000 or more; extreme values may be limits of the assay
# Experimental: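 Biolog Phenotype MicroArray plates PM6-PM8: each di/tripeptide is the sole nitrogen source. Tetrazolium reduction was read in the OmniLog every 15 min for 24 h at 37°C and summarised as area under the respiration curve (arbitrary units). Values below 2000 count as no respiration. Strain is the dipeptide ABC transporter deletion mutant.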
Compound,respiration area under curve [1],respiration area under curve [2],respiration area under curve [3]
CC[C@H](C)[C@H](N)C(=O)N[C@@H](CO)C(=O)O (plate: PM6),3970 (active),6110 (active),156
N[C@@H](Cc1ccccc1)C(=O)N[C@@H](Cc1c[nH]c2ccccc12)C(=O)O (plate: PM7),389,524,85
C[C@H](NC(=O)[C@@H]1CCCN1)C(=O)O (plate: PM7),6110 (active),–,–
NC(=O)CC[C@H](NC(=O)[C@@H](N)CCC(N)=O)C(=O)O (plate: PM6),–,8430 (active),4130 (active)
CSCC[C@H](N)C(=O)N[C@H](C(=O)O)C(C)C (plate: PM7),–,4480 (active),1430
CC[C@H](C)[C@H](N)C(=O)NCC(=O)O (plate: PM6),–,4940 (active),0
CC(C)C[C@H](NC(=O)[C@@H](N)CO)C(=O)O (plate: PM7),–,7960 (active),3310 (active)
NCC(=O)N[C@@H](Cc1ccc(O)cc1)C(=O)O (plate: PM6),1420,–,–
C[C@@H](N)C(=O)NCC(=O)NCC(=O)O (plate: PM8),46.7,211,0
C[C@H](N)C(=O)N[C@H](C(=O)O)[C@@H](C)O (plate: PM6),–,6750 (active),1650
CC[C@H](C)[C@H](N)C(=O)N[C@@H](Cc1c[nH]c2ccccc12)C(=O)O (plate: PM6),287,–,–
N[C@@H](Cc1ccccc1)C(=O)N1CCC[C@H]1C(=O)O (plate: PM7),3980 (active),–,–
CC(C)[C@H](N)C(=O)N[C@@H](CC(N)=O)C(=O)O (plate: PM7),–,12300 (active),5280 (active)
C[C@H](N)C(=O)N[C@@H](CCC(=O)O)C(=O)O (plate: PM6),–,7840 (active),3750 (active)
CC(C)[C@H](N)C(=O)N[C@@H](Cc1ccc(O)cc1)C(=O)O (plate: PM7),7120 (active),8020 (active),3890 (active)
CC(C)CC(N)C(=O)NC(Cc1c[nH]c2ccccc12)C(=O)O (stereo unspecified) (plate: PM7),8370 (active),–,–
CSCC[C@H](N)C(=O)N[C@@H](CCC(N)=O)C(=O)O (plate: PM7),–,9160 (active),3640 (active)
CC(C)[C@H](NC(=O)CN)C(=O)O (plate: PM6),–,4270 (active),124
CC(C)[C@H](N)C(=O)N[C@@H](Cc1ccc(O)cc1)C(=O)N[C@H](C(=O)O)C(C)C (plate: PM8),–,8370 (active),5710 (active)
CC(C)[C@H](NC(=O)[C@@H](N)Cc1ccccc1)C(=O)O (plate: PM8),–,6870 (active),3510 (active)

Compound,respiration area under curve [1],respiration area under curve [2],respiration area under curve [3]
N[C@@H](CC(=O)O)C(=O)N[C@@H](Cc1c[nH]c2ccccc12)C(=O)O (plate: PM6),–,2310 (active),1260
NC(N)=NCCC[C@H](N)C(=O)N[C@@H](CC(=O)O)C(=O)O (plate: PM6),–,9430 (active),7880 (active)
NC(=O)CC[C@H](NC(=O)[C@@H](N)CO)C(=O)O (plate: PM8),7790 (active),–,–
CC(NC(=O)C(N)CC(=O)O)C(=O)O (stereo unspecified) (plate: PM8),–,8830 (active),12.2
NC(=O)CC[C@H](NC(=O)[C@@H](N)CC(=O)O)C(=O)O (plate: PM8),–,9700 (active),5.25
CC[C@H](C)[C@H](N)C(=O)N[C@@H](CCC(N)=O)C(=O)O (plate: PM6),–,7450 (active),873
CC(C)C[C@H](NC(=O)[C@@H](N)[C@@H](C)O)C(=O)O (plate: PM7),–,7920 (active),1070
CSCC[C@H](NC(=O)CN)C(=O)O (plate: PM6),50.7,–,–
CC(C)[C@H](N)C(=O)N[C@H](C(=O)O)C(C)C (plate: PM7),–,9240 (active),1580
NC(N)=NCCC[C@H](N)C(=O)N[C@@H](Cc1c[nH]c2ccccc12)C(=O)O (plate: PM6),–,8730 (active),7640 (active)
O=C(O)CC(NC(=O)C1CCCN1)C(=O)O (stereo unspecified) (plate: PM7),–,4460 (active),0
N[C@@H](CO)C(=O)N[C@@H](Cc1ccc(O)cc1)C(=O)O (plate: PM7),5300 (active),–,–
CSCC[C@H](N)C(=O)N1CCC[C@H]1C(=O)O (plate: PM7),8590 (active),–,–
CC[C@H](C)[C@H](N)C(=O)N[C@@H](C)C(=O)O (plate: PM6),2520 (active),–,–
CC(C)C[C@@H](N)C(=O)N[C@H](CC(C)C)C(=O)O (plate: PM8),0,–,–
C[C@H](NC(=O)CN)C(=O)O (plate: PM6),–,4610 (active),48.2
CSCC[C@H](N)C(=O)N[C@H](C(=O)O)[C@@H](C)O (plate: PM8),–,4350 (active),211
O=C(O)CC[C@H](NC(=O)[C@@H]1CCCN1)C(=O)O (plate: PM8),5380 (active),7660 (active),–
CC[C@H](C)[C@H](NC(=O)[C@@H](N)C(C)C)C(=O)O (plate: PM7),6870 (active),9390 (active),–
